From PubChem BioAssay (NCATS)
Inconclusive results are not listed. Activity calls are given as the source filed them. The call rests on the fitted dose curve; in most records, active means well fitted cell-killing curve with a large enough effect; inconclusive means small, poorly fitted or top-dose-only effect, or effect the other way; inactive means no such curve, though single readings can be large or run the other way.

Legend:
[1] = Quantitative High-Throughput drug screen in 47 multiple myeloma cell lines against the NCATS MIPE library collection: MM1R_ATCC cell viability assay (AID 1918981); further: nearly all actives have a fitted effect of over 35% in size
How it was run: (§1)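 Readout: median RLU from CellTiter-Glo after 5 min at room temperature. Preceding step was 48 h drug treatment of 500 cells/well at 37 °C, 5% CO2, with DMSO-only and media-only control wells.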

[2] = Quantitative High-Throughput drug screen in 47 multiple myeloma cell lines against the NCATS MIPE library collection: LP1_DSMZ cell viability assay (AID 1918982); further: nearly all actives have a fitted effect of over 35% in size
How it was run: as §1

[3] = Quantitative High-Throughput drug screen in 47 multiple myeloma cell lines against the NCATS MIPE library collection: L363_DSMZ cell viability assay (AID 1918984); further: nearly all actives have a fitted effect of over 40% in size
How it was run: as §1

[4] = Quantitative High-Throughput drug screen in 47 multiple myeloma cell lines against the NCATS MIPE library collection: OCIMY7_PLB cell viability assay (AID 1918987); settings: OCI-MY7 myeloma viability, CellTiter-Glo ATP, 48 h; viability (% of DMSO): at 45.8 µM (top of the series); further: nearly all actives have a fitted effect of over 65% in size
How it was run: as §1

[5] = Quantitative High-Throughput drug screen in 47 multiple myeloma cell lines against the NCATS MIPE library collection: OCIMY5_PLB cell viability assay (AID 1918988); further: nearly all actives have a fitted effect of over 65% in size
How it was run: as §1

[6] = Quantitative High-Throughput drug screen in 47 multiple myeloma cell lines against the NCATS MIPE library collection: OPM1_PLB cell viability assay (AID 1918989); further: nearly all actives have a fitted effect of over 40% in size
How it was run: as §1

[7] = Quantitative High-Throughput drug screen in 47 multiple myeloma cell lines against the NCATS MIPE library collection: SKMM1_PLB cell viability assay (AID 1919863); settings: SKMM1 myeloma viability, CellTiter-Glo ATP, 48 h; viability: hits give low values; further: nearly all actives have a fitted effect of over 35% in size
How it was run: as §1

[8] = Quantitative High-Throughput drug screen in 47 multiple myeloma cell lines against the NCATS MIPE library collection: U266_ATCC cell viability assay (AID 1919864); further: nearly all actives have a fitted effect of over 35% in size
How it was run: as §1

[9] = Quantitative High-Throughput drug screen in 47 multiple myeloma cell lines against the NCATS MIPE library collection: XG6_PLB cell viability assay (AID 1919865); further: nearly all actives have a fitted effect of over 40% in size
How it was run: as §1

[10] = Quantitative High-Throughput drug screen in 47 multiple myeloma cell lines against the NCATS MIPE library collection: XG1_PLB cell viability assay (AID 1919866); further: nearly all actives have a fitted effect of over 35% in size
How it was run: as §1

[11] = Quantitative High-Throughput drug screen in 47 multiple myeloma cell lines against the NCATS MIPE library collection: VP6_DJ cell viability assay (AID 1919867); further: nearly all actives have a fitted effect of over 40% in size
How it was run: as §1

[12] = Quantitative High-Throughput drug screen in 47 multiple myeloma cell lines against the NCATS MIPE library collection: PE2_PLB cell viability assay (AID 1919869); further: nearly all actives have a fitted effect of over 35% in size
How it was run: as §1

[13] = Quantitative High-Throughput drug screen in 47 multiple myeloma cell lines against the NCATS MIPE library collection: PCM6_Riken cell viability assay (AID 1919870); further: nearly all actives have a fitted effect of over 30% in size
How it was run: as §1

[14] = Quantitative High-Throughput drug screen in 47 multiple myeloma cell lines against the NCATS MIPE library collection: RPMI8226_ATCC cell viability assay (AID 1919871); further: nearly all actives have a fitted effect of over 30% in size
How it was run: as §1

[15] = Quantitative High-Throughput drug screen in 47 multiple myeloma cell lines against the NCATS MIPE library collection: OPM2_DSMZ cell viability assay (AID 1919872); further: nearly all actives have a fitted effect of over 30% in size
How it was run: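 Luminescent ATP measurement with CellTiter-Glo gives viability, scaled between DMSO-only wells (100%) and media-only wells (0%). Cells, 500 per well, faced library compounds for 48 hours at 37C.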

[16] = Quantitative High-Throughput drug screen in 47 multiple myeloma cell lines against the NCATS MIPE library collection: KMS11_JCRBsus cell viability assay (AID 1919873); further: nearly all actives have a fitted effect of over 50% in size
How it was run: as §1

[17] = Quantitative High-Throughput drug screen in 47 multiple myeloma cell lines against the NCATS MIPE library collection: KMS28BM_JCRB cell viability assay (AID 1919874); further: nearly all actives have a fitted effect of over 35% in size
How it was run: as §1

[18] = Quantitative High-Throughput drug screen in 47 multiple myeloma cell lines against the NCATS MIPE library collection: KMS28PE_JCRB cell viability assay (AID 1918983); further: nearly all actives have a fitted effect of over 35% in size
How it was run: as §1

[19] = Quantitative High-Throughput drug screen in 47 multiple myeloma cell lines against the NCATS MIPE library collection: KMS34_JCRB cell viability assay (AID 1918985); further: nearly all actives have a fitted effect of over 40% in size
How it was run: as §1

[20] = Quantitative High-Throughput drug screen in 47 multiple myeloma cell lines against the NCATS MIPE library collection: UTMC2_PLB cell viability assay (AID 1919868); settings: CellTiter-Glo ATP luminescence, 48 h; viability (% of DMSO control): at 45.8 µM (top of the series); further: nearly all actives have a fitted effect of over 55% in size
How it was run: as §1
Potency means the concentration at half of the fitted maximal effect.

CC(C)[C@H](CO)Nc1nc(Nc2cccc(Cl)c2)c2ncn(C(C)C)c2n1
active: Potency [1] 18.7 µM | Potency [2] 23.5 µM | Potency [4] 6.62 µM | Potency [5] 18.7 µM | Potency [6] 23.5 µM | Potency [7] 20.9 µM | Potency [8] 18.7 µM | Potency [9] 5.26 µM | Potency [10] 6.62 µM | Potency [11] 13.2 µM | Potency [12] 18.7 µM | Potency [13] 16.6 µM | Potency [14] 26.4 µM | Potency [15] 20.9 µM | Potency [16] 11.8 µM | Potency [17] 18.7 µM
inactive: Potency [3]

CCCNS(=O)(=O)Nc1ncnc(OCCOc2ncc(Br)cn2)c1-c1ccc(Br)cc1
inactive: Potency [1] | Potency [2] | Potency [18] | Potency [6] | Potency [8] | Potency [9] | Potency [10] | Potency [11] | Potency [13] | Potency [15] | Potency [16] | Potency [17]

COc1ccc(S(=O)(=O)Nc2cc(-c3c(O)ccc4ccccc34)c(O)c3ccccc23)cc1
active: Potency [1] 23.5 µM | Potency [2] 16.6 µM | Potency [3] 2.64 µM | Potency [19] 10.5 µM | Potency [4] 2.64 µM | Potency [5] 20.9 µM | Potency [7] 20.9 µM | Potency [8] 2.35 µM | Potency [9] 5.9 µM | Potency [10] 5.26 µM | Potency [11] 9.35 µM | Potency [20] 16.6 µM | Potency [12] 1.48 µM | Potency [13] 5.26 µM | Potency [15] 11.8 µM | Potency [16] 3.32 µM

O=S(=O)(O)CCSSCCS(=O)(=O)O
inactive: Potency [1] | Potency [2] | Potency [5] | Potency [6] | Potency [9] | Potency [20] | Potency [13] | Potency [15] | Potency [17]

C[C@H](O)[C@@H]1C(=O)N2C(C(=O)O)=C(S[C@@H]3CN[C@H](CNS(N)(=O)=O)C3)[C@@H](C)[C@@H]12
inactive: Potency [1] | Potency [2] | Potency [18] | viability [7] 105% | Potency [8] | Potency [10] | Potency [11] | Potency [20] | Potency [13] | Potency [15] | Potency [16]

C[C@](Cc1c[nH]c2ccccc12)(NC(=O)OC1C2CC3CC(C2)CC1C3)C(=O)NC[C@H](NC(=O)CCC(=O)O)c1ccccc1 (stereo partly drawn)
inactive: Potency [1] | Potency [2] | Potency [5] | viability [7] 114% | Potency [8] | Potency [12] | Potency [14] | Potency [15] | Potency [16] | Potency [17]

O=C(Nc1ccc(Oc2ccnc3[nH]ccc23)c(F)c1)c1cccn(-c2ccc(F)cc2)c1=O
active: Potency [1] 10.5 µM | Potency [7] 18.7 µM | Potency [9] 26.4 µM | Potency [10] 26.4 µM | Potency [11] 20.9 µM | Potency [13] 23.5 µM
inactive: Potency [2] | Potency [8] | Potency [20] | Potency [12] | Potency [15] | Potency [17]

Cc1noc(-c2ccc(CSCCC(=O)O)cc2)c1NC(=O)OC(C)c1ccccc1Cl (stereo not drawn)
inactive: Potency [1] | Potency [2] | Potency [19] | Potency [6] | viability [7] 124% | Potency [8] | Potency [9] | Potency [10] | Potency [11] | Potency [20] | Potency [12] | Potency [13] | Potency [14] | Potency [15] | Potency [16] | Potency [17]

CC1(C)O[C@@H]2C[C@H]3[C@@H]4CCC5=CC(=O)C=C[C@]5(C)[C@@H]4[C@@H](O)C[C@]3(C)[C@]2(C(=O)CO)O1
inactive: Potency [1] | Potency [18] | viability [7] 142% | Potency [8] | Potency [9] | Potency [12] | Potency [15] | Potency [17]
active: Potency [2] 0.0166 µM | Potency [5] 0.118 µM | Potency [11] 18.7 µM | Potency [14] 0.0332 µM | Potency [16] 0.0332 µM

CC(=O)O[C@H]1C[C@@H]2CC[C@H]3[C@H]4C[C@H]([N+]5(C)CCCCC5)[C@@H](OC(C)=O)[C@@]4(C)CC[C@@H]3[C@@]2(C)C[C@H]1[N+]1(C)CCCCC1
active: Potency [8] 23.5 µM
inactive: Potency [1] | Potency [2] | Potency [3] | viability [7] 128% | Potency [9] | Potency [10] | Potency [13] | Potency [14] | Potency [15] | Potency [16] | Potency [17]

CCOC(=O)[C@@H](N)Cc1ccc(-c2cc(O[C@H](c3ccc(Cl)cc3-n3ccc(C)n3)C(F)(F)F)nc(N)n2)cc1
active: Potency [1] 14.8 µM | Potency [18] 20.9 µM | Potency [3] 10.5 µM | Potency [19] 16.6 µM | Potency [4] 11.8 µM | Potency [5] 18.7 µM | Potency [6] 23.5 µM | Potency [7] 23.5 µM | Potency [8] 23.5 µM | Potency [9] 16.6 µM | Potency [11] 26.4 µM | Potency [20] 20.9 µM | Potency [12] 23.5 µM | Potency [13] 18.7 µM | Potency [15] 18.7 µM | Potency [16] 16.6 µM | Potency [17] 18.7 µM

NC(=O)Nc1sc(-c2ccc(F)cc2)cc1C(N)=O
active: Potency [1] 4.69 µM | Potency [18] 18.7 µM | Potency [3] 0.0833 µM | Potency [19] 2.64 µM | Potency [4] 0.662 µM | Potency [5] 2.09 µM | Potency [6] 0.833 µM | Potency [7] 11.8 µM | Potency [8] 13.2 µM | Potency [9] 0.0105 µM | Potency [11] 1.32 µM | Potency [20] 0.743 µM | Potency [12] 0.372 µM | Potency [13] 0.833 µM | Potency [14] 5.9 µM | Potency [15] 18.7 µM | Potency [16] 4.69 µM | Potency [17] 4.69 µM
